# Laboratory results: PubChem BioAssay (Tox21)
# Calls of active or inactive are those of the source. Where a call stands in place of a potency, no number is given. Unless noted, calls come from the whole dose curve; as a rule, active = well fitted curve in the direction sought with a large enough effect in the repeat runs; inconclusive = weak or mixed curves; inactive = no such curve, though single readings can be large; an effect the other way counts as inactive or inconclusive.
# Legend:
# [1] = qHTS assay to identify small molecule antagonists of the thyroid receptor (TR) signaling pathway - cell viability counter screen (AID 743064); settings: GH3.TRE-Luc viability, CellTiter-Fluor, 24 h; series mostly up to 70.3 µM; note: nearly all actives have a fitted effect of over 50% in size; note: potency is the fitted concentration of half-maximal effect
# Summary of the method: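 GH3.TRE-Luc cells, 4 h pre-plating; cpd + T3 1 nM final; 37 °C 23.5 h; CellTiter-Fluor 30 min; fluorescence read.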
# [2] = qHTS assay to identify small molecule antagonists of the thyroid receptor (TR) signaling pathway (AID 743065); settings: GH3.TRE-Luc, T3-stimulated luciferase inhibition, 23.5 h; series mostly up to 70.3 µM; note: nearly all actives have a fitted effect of over 55% in size; note: potency is the fitted concentration of half-maximal effect
# Summary of the method: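 GH3.TRE-Luc rat pituitary cells carrying two TR response elements driving luciferase were plated for 4 h, given compound plus 1 nM T3 (final), and incubated 23.5 h at 37 C. ONE-Glo luminescence measured reporter inhibition; CellTiter-Fluor fluorescence tracked cytotoxicity.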
# [3] = tested on: thyroid hormone receptor (rat, GH3 cells); experiment: qHTS assay to identify small molecule agonists of the thyroid receptor (TR) signaling pathway (AID 743066; calls by dose curve; note: potency is the fitted concentration of half-maximal effect); settings: GH3.TRE-Luc cells, TR agonist luciferase, 24 h; series mostly up to 83.9 µM
# [4] = qHTS assay to identify small molecule antagonists of the estrogen receptor alpha (ER-alpha) signaling pathway - cell viability counter screen (AID 743074; calls by dose curve;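 note: HEK293 cells carrying ER-alpha-UAS-bla reporter stimulated with 17beta-estradiol; nearly all actives have a fitted effect of over 45% in size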); settings: ERalpha-bla HEK293 viability, CellTiter-Glo luminescence, 18 h; series mostly up to 69.4 µM
# [5] = qHTS assay to identify small molecule antagonists of the estrogen receptor alpha (ER-alpha) signaling pathway using the BG1 cell line - cell viability counter screen (AID 743081); settings: BG1Luc4E2 viability, CellTiter-Fluor, 22 h; series mostly up to 70.3 µM;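 note: compound given together with 17beta-estradiol as the ER stimulus; nearly all actives have a fitted effect of over 45% in size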
# [6] = target: Estrogen receptor (Homo sapiens) (UniProt P03372); experiment: qHTS assay to identify small molecule antagonists of the estrogen receptor alpha (ER-alpha) signaling pathway (AID 743069; active = well fitted curve in the direction sought with a large enough effect in the signal ratio in the repeat runs, not every such curve was filed as active; inconclusive = weak or mixed curves, or effect the other way; inactive = no such curve, though single readings can be large or run the other way; the % refers to the signal ratio; note: potency is the fitted concentration of half-maximal effect); settings: HEK293 ER-alpha-UAS-bla, beta-lactamase ratio, antagonist mode; series mostly up to 69.4 µM
# Sequence of Estrogen receptor (Homo sapiens) (P03372 whole entry, looked up): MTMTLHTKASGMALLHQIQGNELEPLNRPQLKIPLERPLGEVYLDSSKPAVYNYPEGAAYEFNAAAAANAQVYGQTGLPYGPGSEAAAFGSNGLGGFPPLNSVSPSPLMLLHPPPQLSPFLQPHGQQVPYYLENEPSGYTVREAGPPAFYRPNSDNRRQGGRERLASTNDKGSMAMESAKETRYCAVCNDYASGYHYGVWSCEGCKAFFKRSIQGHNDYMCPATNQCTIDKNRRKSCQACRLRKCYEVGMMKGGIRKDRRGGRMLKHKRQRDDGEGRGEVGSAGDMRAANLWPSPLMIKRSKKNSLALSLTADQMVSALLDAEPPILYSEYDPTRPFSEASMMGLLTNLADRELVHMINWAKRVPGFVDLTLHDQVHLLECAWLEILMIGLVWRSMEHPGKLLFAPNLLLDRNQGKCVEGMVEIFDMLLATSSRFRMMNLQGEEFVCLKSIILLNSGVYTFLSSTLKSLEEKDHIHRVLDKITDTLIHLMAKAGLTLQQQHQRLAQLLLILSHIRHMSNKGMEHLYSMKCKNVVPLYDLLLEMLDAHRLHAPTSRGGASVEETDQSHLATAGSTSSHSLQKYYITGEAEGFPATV
# Summary of the method: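 Estradiol-stimulated ER-alpha-UAS-bla HEK293 cells, 18 hr compound exposure at 37C. LiveBLAzer B/G substrate, 2 hr RT, fluorescence read.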
# [7] = target: Estrogen receptor (Homo sapiens) (UniProt P03372); experiment: qHTS assay to identify small molecule agonists of the estrogen receptor alpha (ER-alpha) signaling pathway (AID 743075; calls by dose curve;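 note: HEK293 GripTite cells with ER-alpha and UAS-driven beta-lactamase reporter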; note: potency is the fitted concentration of half-maximal effect); settings: HEK293 ER-alpha-UAS-bla, beta-lactamase FRET ratio, 18 h; series mostly up to 70.1 µM
# [8] = qHTS assay to identify small molecule antagonists of the estrogen receptor alpha (ER-alpha) signaling pathway using the BG1 cell line (AID 743080; calls by dose curve;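 note: BG1 cells stimulated with 17beta-estradiol alongside compound; nearly all actives have a fitted effect of over 25% in size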; note: potency is the fitted concentration of half-maximal effect); settings: BG1Luc4E2 ERE-luciferase antagonist mode, luminescence; series mostly up to 70.3 µM
# Summary of the method: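 BG1-Luc-4E2 cells (endogenous full-length ER-alpha, stable 4×ERE-luciferase) were starved 5 days in phenol-red-free medium with 10% charcoal-stripped FBS, plated 24 h, then given compound plus 17beta-estradiol for 21.5 h at 37 C; ONE-Glo luminescence read after 30 min.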
# [9] = target: Aromatase (Homo sapiens) (UniProt P11511); experiment: qHTS assay to identify aromatase inhibitors (AID 743083); settings: MCF-7 aro ERE, testosterone-driven ERE luciferase, 24 h; series mostly up to 70.3 µM; note: nearly all actives have a fitted effect of over 55% in size
# Sequence of Aromatase (Homo sapiens) (P11511 whole entry, looked up): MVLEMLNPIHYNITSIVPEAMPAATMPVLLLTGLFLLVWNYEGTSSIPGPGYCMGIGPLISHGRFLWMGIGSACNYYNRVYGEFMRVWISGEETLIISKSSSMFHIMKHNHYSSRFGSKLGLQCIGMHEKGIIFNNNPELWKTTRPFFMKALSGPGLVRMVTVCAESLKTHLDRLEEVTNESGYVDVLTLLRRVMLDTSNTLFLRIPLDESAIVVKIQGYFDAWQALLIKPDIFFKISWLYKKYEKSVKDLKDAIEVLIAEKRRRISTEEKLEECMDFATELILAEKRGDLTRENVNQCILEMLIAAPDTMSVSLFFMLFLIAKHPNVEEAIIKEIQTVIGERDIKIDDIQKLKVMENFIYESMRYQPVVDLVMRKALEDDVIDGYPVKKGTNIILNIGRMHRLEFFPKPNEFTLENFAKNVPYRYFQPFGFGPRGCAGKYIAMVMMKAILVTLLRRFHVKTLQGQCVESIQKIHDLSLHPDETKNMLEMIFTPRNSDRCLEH
# [10] = target: Estrogen receptor (Homo sapiens) (UniProt P03372); experiment: qHTS assay to identify small molecule agonists of the estrogen receptor alpha (ER-alpha) signaling pathway using the BG1 cell line (AID 743079); settings: BG1Luc4E2 cells, ERE-luciferase agonist, 22 h; series mostly up to 70.3 µM; note: nearly all actives have a fitted effect of over 20% in size; note: potency is the fitted concentration of half-maximal effect
Compound,Potency [1],Potency [2],Potency [3],outcome [4],Potency [5],Potency [6],Potency [7],Potency [8],Potency [9],Potency [10]
CC(C)c1cccc(C(C)C)c1NC(=O)NS(=O)(=O)c1cc(C(C)(C)O)co1,inactive,inactive,inactive,inactive,inactive,,,,,
NCc1ccccc1,inactive,inactive,inactive,inactive,inactive,,,,,
COc1ccc(OC)c(OC)c1,inactive,inactive,inactive,inactive,inactive,inactive,inactive,inactive,inactive,
CN1CCC[C@@H]1c1cccnc1,inactive,inactive,inactive,inactive,inactive,,,inactive,inactive,
SC1CCCC1,inactive,inactive,inactive,inactive,inactive,inactive,inactive,inactive,inactive,
Oc1ccc(C(O)CNCCCCCCNCC(O)c2ccc(O)c(O)c2)cc1O (stereo not given),15 µM (active),29.8 µM (active),inactive,inactive,,,,inactive,inactive,
O=C(/C=C/c1ccc(O)c(O)c1)O[C@@H]1C[C@](O)(C(=O)O)C[C@@H](O)[C@H]1O,inactive,inactive,inactive,inactive,inactive,,,,,
CC(C)=CCCC(C)CC=O (stereo not given),inactive,inactive,inactive,inactive,inactive,,,,,
Cc1nc2ccccc2n1Cc1ccc(Cl)cc1,inactive,6.68 µM (active),inactive,,,inactive,inactive,2.37 µM (active),inactive,
Cc1cc(NC(=O)C(=O)O)cc(C)c1Oc1ccc(O)c2c1CCC2,inactive,inactive,1.7 nM (active),,inactive,inactive,inactive,inactive,inactive,38.6 µM (active)
O=C1c2cccc(O)c2C(=O)c2c(O)cc(CO)cc21,inactive,inactive,inactive,inactive,inactive,,inactive,,inactive,
CC(=O)/C=C/C1C(C)=CCCC1(C)C (stereo not given),inactive,inactive,inactive,inactive,inactive,inactive,inactive,inactive,inactive,
C=Cc1c(C)c2cc3[nH]c(cc4nc(cc5nc(cc1[nH]2)C(C)=C5CCC(=O)O)C(CCC(=O)O)=C4C)c(C)c3C=C,inactive,inactive,inactive,inactive,inactive,,4.25 µM [inconclusive] (active),inactive,inactive,1.06 µM (active)
O=C(O)C(c1ccc(Cl)cc1)c1ccc(Cl)cc1,inactive,inactive,inactive,inactive,inactive,,inactive,inactive,,
CC(CN)CCCN (stereo not given),inactive,inactive,inactive,inactive,inactive,inactive,inactive,inactive,inactive,
Nc1cnn([C@@H]2O[C@H](CO)[C@@H](O)[C@H]2O)c(=O)n1,inactive,inactive,inactive,inactive,inactive,,inactive,inactive,inactive,inactive
Nc1ccc(C(=O)Nc2ccccc2N)cc1,18.8 µM (active),29.8 µM (active),inactive,inactive,inactive,,inactive,,inactive,33.5 µM (active)

Compound,Potency [1],Potency [2],Potency [3],outcome [4],Potency [5],Potency [6],Potency [7],Potency [8],Potency [9],Potency [10]
C=C(C)C(=O)OCCOc1ccccc1,inactive,inactive,inactive,inactive,inactive,,inactive,inactive,,43.3 µM (active)
CCOC(=O)C1=C(C)NC(C)=C(C(=O)OC)C1c1cccc([N+](=O)[O-])c1 (stereo not given),inactive,inactive,inactive,inactive,inactive,inactive,inactive,inactive,inactive,
CCOC(=O)C1=NN(c2ccccc2)C(=O)C1,inactive,inactive,inactive,inactive,inactive,,inactive,inactive,inactive,inactive
O=C(c1ccc(O)cc1)c1ccc(O)cc1,inactive,inactive,inactive,inactive,inactive,,17.4 µM [inconclusive] (active),inactive,inactive,2.73 µM (active)
Cn1c(N)nc2nc[nH]c2c1=O,inactive,inactive,inactive,inactive,inactive,,,,inactive,
CCN(CC)C(C)=O,inactive,inactive,inactive,inactive,inactive,,,,inactive,
O=C(O)c1cccc(N(Cc2cccnc2)c2ccc(OC(F)F)c(OC(F)F)c2)c1,inactive,inactive,inactive,inactive,inactive,,,,,
NC(N)=N/N=C/c1c(Cl)cccc1Cl,23.7 µM (active),23.7 µM (active),inactive,inactive,,,inactive,inactive,inactive,inactive
CCOc1cc(OCC)c(C(=O)CCC(=O)O)cc1OCC,inactive,inactive,inactive,inactive,inactive,,inactive,inactive,inactive,inactive
CCCCCCCCCC=O,inactive,inactive,inactive,inactive,inactive,,inactive,inactive,inactive,
Cc1cccc(C(C)(C)C)c1O,inactive,inactive,inactive,inactive,inactive,,inactive,inactive,inactive,inactive
NC(=S)N/N=C/c1cccnc1,inactive,inactive,inactive,inactive,inactive,,,,inactive,
CCOc1nc2cccc(C(=O)O)c2n1Cc1ccc(-c2ccccc2-c2nn[nH]n2)cc1,29.8 µM (active),29.8 µM (active),,inactive,inactive,425 nM [inconclusive] (active),inactive,2.66 µM (active),inactive,0.0376 µM (active)
CCC(=O)OC(C)(C)C1CC=C(C)CC1 (stereo not given),inactive,inactive,inactive,,inactive,,inactive,inactive,inactive,
CN(C(=O)CCCOc1ccc2[nH]c(=O)ccc2c1)C1CCCCC1,inactive,inactive,inactive,inactive,inactive,,,,inactive,
Cc1ccccn1,inactive,inactive,inactive,inactive,inactive,,,,inactive,
